The full ranking holds about 16,000 sequences; the median of “rpm ratio (pull-down/input)” is about 0.94, and the highest 2% start at about 1.7. The sample holds the highest values, similar sequences and a random draw of the others, so the mix is not that of the screen.

The target in the experiment is T1, MBP-FoxP1dN (Mus musculus, UniProt P58462 326-579).
T1 sequence: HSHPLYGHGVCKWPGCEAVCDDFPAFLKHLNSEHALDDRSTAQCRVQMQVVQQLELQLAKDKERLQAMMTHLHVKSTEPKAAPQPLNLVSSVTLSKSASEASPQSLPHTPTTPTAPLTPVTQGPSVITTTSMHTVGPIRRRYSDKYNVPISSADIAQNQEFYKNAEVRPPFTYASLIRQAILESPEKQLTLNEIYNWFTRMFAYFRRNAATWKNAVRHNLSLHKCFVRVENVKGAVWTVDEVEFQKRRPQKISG
Briefly: PD-seq (MBP pull-down with sequencing); 20 mM Tris-HCl pH 7.5, 100 mM NaCl, 1.5 mM MgCl2, 0.4 uM protein, 0.1 uM dsDNA library, 30 min, room temperature, amylose pull-down; high values mean tight binding. Conditions: protein: recombinant; tags: His6-MBP; chain copies: 2; dsDNA, one strand shown. The gist of the method: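 Mouse FoxP3 or FoxP1 fragment lacking the N-terminus, His6-MBP-tagged and expressed in E. coli, was incubated at 0.4 µM with 0.1 µM Klenow-filled degenerate double-stranded DNA library for 30 min at room temperature in Tris pH 7.5 buffer with NaCl and MgCl2. Complexes captured on amylose resin were washed three times and their DNA sequenced on Illumina. Binding is reads-per-million enrichment of pull-down over input, replicates pooled.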
“GATGATTGTTCTCCCAGCTGATGAATTGCCTATGTCGAGTAAACAAATTTTCCTAATCTTTCTGTTCAAGCGCCATCTAC”: the binding signal is 0.918 RPM ratio (pull-down/input).

Take “GATGATTGTTCTCCCAGCTGATGAATTCTCATGTTCGAGTAAACAAATTTTCCTAATCTTTCTGTTCAAGCGCCATCTAC”: the binding signal was 0.861 RPM ratio (pull-down/input). Next, “GATGATTGTTCTCCCAGCTGATGAATTTTGTGTATCGAGTAAACAAATTTTCCTAATCTTTCTGTTCAAGCGCCATCTAC”: 2.15 RPM ratio (pull-down/input). For “GATGATTGTTCTCCCAGCTGATGAATTAAAACGATCGAGTAAACAAATTTTCCTAATCTTTCTGTTCAAGCGCCATCTAC”, the binding signal was 0.959 RPM ratio (pull-down/input).

For the sequence “GATGATTGTTCTCCCAGCTGATGAATTTTTGACGTCGAGTAAACAAATTTTCCTAATCTTTCTGTTCAAGCGCCATCTAC”, the binding signal was 0.91 RPM ratio (pull-down/input).

Turning to “GATGATTGTTCTCCCAGCTGATGAATTCTGTATATCGAGTAAACAAATTTTCCTAATCTTTCTGTTCAAGCGCCATCTAC”, the binding signal is 1.67 RPM ratio (pull-down/input). Turning to “GATGATTGTTCTCCCAGCTGATGAATTACATTCCTCGAGTAAACAAATTTTCCTAATCTTTCTGTTCAAGCGCCATCTAC”, the binding signal is 1.2 RPM ratio (pull-down/input). Under “GATGATTGTTCTCCCAGCTGATGAATTAATTCCTTCGAGTAAACAAATTTTCCTAATCTTTCTGTTCAAGCGCCATCTAC” stands 0.955 RPM ratio (pull-down/input). Under “GATGATTGTTCTCCCAGCTGATGAATTCTAAATATCGAGTAAACAAATTTTCCTAATCTTTCTGTTCAAGCGCCATCTAC” stands 1.76 RPM ratio (pull-down/input); under “GATGATTGTTCTCCCAGCTGATGAATTGCATCCCTCGAGTAAACAAATTTTCCTAATCTTTCTGTTCAAGCGCCATCTAC”, 1.46 RPM ratio (pull-down/input); under “GATGATTGTTCTCCCAGCTGATGAATTGTGTTGGTCGAGTAAACAAATTTTCCTAATCTTTCTGTTCAAGCGCCATCTAC”, 1.92 RPM ratio (pull-down/input). Under “GATGATTGTTCTCCCAGCTGATGAATTCTGCCCGTCGAGTAAACAAATTTTCCTAATCTTTCTGTTCAAGCGCCATCTAC” stands 0.815 RPM ratio (pull-down/input); under “GATGATTGTTCTCCCAGCTGATGAATTGCATTCATCGAGTAAACAAATTTTCCTAATCTTTCTGTTCAAGCGCCATCTAC”, 1.46 RPM ratio (pull-down/input). Take “GATGATTGTTCTCCCAGCTGATGAATTGTTTCCCTCGAGTAAACAAATTTTCCTAATCTTTCTGTTCAAGCGCCATCTAC”: the binding signal was 1.41 RPM ratio (pull-down/input). Next, “GATGATTGTTCTCCCAGCTGATGAATTATGATGGTCGAGTAAACAAATTTTCCTAATCTTTCTGTTCAAGCGCCATCTAC”: 1.1 RPM ratio (pull-down/input); “GATGATTGTTCTCCCAGCTGATGAATTTTGTTATTCGAGTAAACAAATTTTCCTAATCTTTCTGTTCAAGCGCCATCTAC”: 2.37 RPM ratio (pull-down/input). Regarding “GATGATTGTTCTCCCAGCTGATGAATTATTTGTATCGAGTAAACAAATTTTCCTAATCTTTCTGTTCAAGCGCCATCTAC”, the binding signal was 2 RPM ratio (pull-down/input). Under “GATGATTGTTCTCCCAGCTGATGAATTGTTGACCTCGAGTAAACAAATTTTCCTAATCTTTCTGTTCAAGCGCCATCTAC” stands 1.88 RPM ratio (pull-down/input).

Take “GATGATTGTTCTCCCAGCTGATGAATTATCTATATCGAGTAAACAAATTTTCCTAATCTTTCTGTTCAAGCGCCATCTAC”: the binding signal is 1.14 RPM ratio (pull-down/input). As for “GATGATTGTTCTCCCAGCTGATGAATTCTATTTTTCGAGTAAACAAATTTTCCTAATCTTTCTGTTCAAGCGCCATCTAC”, the binding signal was 1.61 RPM ratio (pull-down/input). In the case of “GATGATTGTTCTCCCAGCTGATGAATTATTATGATCGAGTAAACAAATTTTCCTAATCTTTCTGTTCAAGCGCCATCTAC”, the binding signal was 1.41 RPM ratio (pull-down/input).

Take “GATGATTGTTCTCCCAGCTGATGAATTGCTGAGATCGAGTAAACAAATTTTCCTAATCTTTCTGTTCAAGCGCCATCTAC”: the binding signal was 0.969 RPM ratio (pull-down/input). Under “GATGATTGTTCTCCCAGCTGATGAATTTTCTGTGTCGAGTAAACAAATTTTCCTAATCTTTCTGTTCAAGCGCCATCTAC” stands 0.968 RPM ratio (pull-down/input).

As to “GATGATTGTTCTCCCAGCTGATGAATTTTGCATCTCGAGTAAACAAATTTTCCTAATCTTTCTGTTCAAGCGCCATCTAC”, the binding signal was 1.52 RPM ratio (pull-down/input). “GATGATTGTTCTCCCAGCTGATGAATTTCAAATTTCGAGTAAACAAATTTTCCTAATCTTTCTGTTCAAGCGCCATCTAC”: the binding signal is 0.846 RPM ratio (pull-down/input). Take “GATGATTGTTCTCCCAGCTGATGAATTATGATGATCGAGTAAACAAATTTTCCTAATCTTTCTGTTCAAGCGCCATCTAC”: the binding signal was 1.15 RPM ratio (pull-down/input).

On to “GATGATTGTTCTCCCAGCTGATGAATTCGCGGACTCGAGTAAACAAATTTTCCTAATCTTTCTGTTCAAGCGCCATCTAC”, for which the binding signal was 0.757 RPM ratio (pull-down/input). Regarding “GATGATTGTTCTCCCAGCTGATGAATTTGCTATTTCGAGTAAACAAATTTTCCTAATCTTTCTGTTCAAGCGCCATCTAC”, the binding signal was 1.17 RPM ratio (pull-down/input). Under “GATGATTGTTCTCCCAGCTGATGAATTGATTCACTCGAGTAAACAAATTTTCCTAATCTTTCTGTTCAAGCGCCATCTAC” stands 1.03 RPM ratio (pull-down/input); under “GATGATTGTTCTCCCAGCTGATGAATTGGTGTGTTCGAGTAAACAAATTTTCCTAATCTTTCTGTTCAAGCGCCATCTAC”, 1.34 RPM ratio (pull-down/input). Next, “GATGATTGTTCTCCCAGCTGATGAATTAATTATATCGAGTAAACAAATTTTCCTAATCTTTCTGTTCAAGCGCCATCTAC”: 1.11 RPM ratio (pull-down/input). Next, “GATGATTGTTCTCCCAGCTGATGAATTTTTTATGTCGAGTAAACAAATTTTCCTAATCTTTCTGTTCAAGCGCCATCTAC”: 1.04 RPM ratio (pull-down/input).

The values above are taken from publication PMC12820563, “FoxP3 forms a head-to-head dimer in vivo and stabilizes its multimerization on adjacent microsatellites”.
